Mdm2-MdmX inh: inhibitors of human Mdm2-MdmX association, primary screen, cell-based, luminescence, split luciferase, SaOS-2, uHTS; Protein Mdm4 (Homo sapiens) + E3 ubiquitin-protein ligase Mdm2 (Homo sapiens), …; SaOS-2 split-luciferase Mdm2/MdmX complementation; inhibition, % at 8 µM; 3% of 330,000 active; AID 485346, 2010;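 active = inhibition of at least 50% at 8 µM in the primary screen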
Target sequence (O15151 whole entry, looked up): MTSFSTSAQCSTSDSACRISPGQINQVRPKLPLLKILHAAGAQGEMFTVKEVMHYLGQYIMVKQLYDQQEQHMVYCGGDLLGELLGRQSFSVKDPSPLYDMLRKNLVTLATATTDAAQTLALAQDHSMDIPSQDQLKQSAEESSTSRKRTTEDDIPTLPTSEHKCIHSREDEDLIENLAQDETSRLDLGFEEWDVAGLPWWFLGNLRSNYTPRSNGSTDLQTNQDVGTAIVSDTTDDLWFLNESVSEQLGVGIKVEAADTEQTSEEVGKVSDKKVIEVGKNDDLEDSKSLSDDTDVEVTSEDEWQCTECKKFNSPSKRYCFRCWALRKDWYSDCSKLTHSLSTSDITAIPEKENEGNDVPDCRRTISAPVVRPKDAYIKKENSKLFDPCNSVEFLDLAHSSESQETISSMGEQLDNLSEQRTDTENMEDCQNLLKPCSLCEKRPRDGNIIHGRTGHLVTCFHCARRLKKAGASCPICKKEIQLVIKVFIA
Target sequence (Q00987 whole entry, looked up): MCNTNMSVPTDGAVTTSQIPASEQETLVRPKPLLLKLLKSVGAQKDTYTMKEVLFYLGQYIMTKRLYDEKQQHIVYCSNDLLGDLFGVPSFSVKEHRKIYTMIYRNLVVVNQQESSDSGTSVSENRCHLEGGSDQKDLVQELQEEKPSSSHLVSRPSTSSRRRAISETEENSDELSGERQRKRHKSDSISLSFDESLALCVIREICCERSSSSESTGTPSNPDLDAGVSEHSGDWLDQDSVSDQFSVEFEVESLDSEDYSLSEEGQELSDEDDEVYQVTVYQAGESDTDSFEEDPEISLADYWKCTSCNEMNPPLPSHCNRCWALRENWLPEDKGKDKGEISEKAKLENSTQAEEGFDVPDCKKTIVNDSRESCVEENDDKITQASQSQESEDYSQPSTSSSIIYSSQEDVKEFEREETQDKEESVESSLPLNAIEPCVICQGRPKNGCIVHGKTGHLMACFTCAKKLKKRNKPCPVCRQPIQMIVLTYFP
Beta apoptosis: inhibitors of cytokine-induced beta cell apoptosis, primary screen, luminescence; 0.8% of 300,000 active; INS-1E cytokine-induced death, ATP luminescence, 48 h; percent of positive-control rescue, neutral wells zero; AID 435005, 2010; protection from apoptosis, % (no concentration beside the values);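 active = Every replicate reaches about 75%, or at least half do and their mean reaches it too, limit read from the data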;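 also: 0% = cytokine-treated negative control wells and 100% = positive control rescue; higher means more ATP so stronger rescue from cytokine killing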
GRIN3A LBD mod: binders of NR3A ligand-binding domain, primary screen, biophysical, differential scanning fluorimetry, uHTS; Tm shift relative to glycine control, % at 25 µM; Glutamate receptor ionotropic, NMDA 3A (GRIN3A) ligand-binding domain; 2.5% of 340,000 active; NR3A LBD differential scanning fluorimetry, Tm shift; 0% = protein alone, 100% = glycine-bound protein;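 active = melting temperature shift of at least 10% of the positive control shift, at one fixed dose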
CSC inhib: cancer stem cell viability inhibitors, primary screen, luminescence | cancer stem cell-like cells viability | inhibition, % at 7.5 µM | 1.1% of 300,000 active; in the data active = inhibition above about 75%; tested in HMLE shEcad cells
SKKanGAS inh: S. pyogenes SKKanGAS growth inhibitors in kanamycin, primary screen, streptokinase expression inhibitor project, SKKanGAS strain, BacTiter-Glo luminescence; 6 h; inhibition, % at 7.5 µM; 1.3% of 300,000 active; AID 1662, 2009;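 active = mean replicate score, as percent of positive control median, at least 50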;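 also: strain carries kanamycin resistance gene driven by streptokinase promoter and grows in 40 µg/ml kanamycin; loss of luminescence reflects streptokinase promoter inhibition or plain growth inhibition; 0% = median of DMSO wells and 100% = positive control at its reference dose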
MPTP inh: mitochondrial permeability transition pore inhibitors, primary screen, biochemical, isolated mouse mitochondria, absorbance | Ca2+ swelling absorbance, 30 min | inhibition, % at 10 µM | 1.4% of 360,000 active | AID 602449, 2012;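 active = inhibition of 50% or more, scaled per plate between neutral and stimulator controls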;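 also: 0% = DMSO wells given calcium and 100% = 1 mM EGTA wells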
Mdm2 MdmX conf: Mdm2-MdmX complex disruptors, retested hits, confirmation, luminescence, single concentration. 55% of 10,000 active. inhibition, % at 8 µM. Mdm2-MdmX binding, luminescent assay. shares compounds with Mdm2-MdmX inh. AID 489028, 2010; in the data active = inhibition above about 40%
FLuc counter: full-length luciferase signal inhibition, confirmation, counter-screen for Mdm2/MdmX interaction inhibitor project, cell-based, single concentration, SaOS-2 | shares compounds with Mdm2-MdmX inh | SaOS-2 full-length luciferase counterscreen, luminescence | inhibition, % at 8 µM | AID 504607, 2011 | 77% of 6,200 active;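 active = mean inhibition at 8 µM reaching about 37%, which flags the compound as non-specific, limit read from the data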;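 also: p53-null SaOS-2 cells with luciferase driven by a doxycycline-inducible promoter; compound on cells about two nights before reading with doxycycline added after day one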
Starred values were filed as active, the others as inactive. An excerpt weighted towards active compounds, which were near 6.9% of everything screened.

O=C(O)COCC(=O)Nc1ccc(OCCc2ccccc2)cc1 was read as Mdm2-MdmX inh -6, Beta apoptosis 0, GRIN3A LBD mod 2, CSC inhib 3, SKKanGAS inh -3 and MPTP inh -2.
COc1ccc2[nH]c3c(N4CCC(O)(c5cccc(C(F)(F)F)c5)CC4)ncnc3c2c1 was read as Mdm2-MdmX inh 75*, Beta apoptosis 39, GRIN3A LBD mod 9, CSC inhib 6, SKKanGAS inh 42, MPTP inh 0, Mdm2 MdmX conf 67* and FLuc counter 32.
Screening CCOC(=O)c1c(C)[nH]c(C(=O)OCC(=O)Nc2cc(C)c(Cl)cc2OC)c1C returned Mdm2-MdmX inh 54*, Beta apoptosis 10, GRIN3A LBD mod -2, CSC inhib 7, SKKanGAS inh 8, MPTP inh 0 and Mdm2 MdmX conf 19.
Cc1ccc(-c2[nH]ncc2/C=N/n2c(COc3ccccc3)nc3ccccc3c2=O)cc1 was read as Mdm2-MdmX inh 82*, Beta apoptosis 41, GRIN3A LBD mod -1, CSC inhib 21, SKKanGAS inh 34, MPTP inh -1, Mdm2 MdmX conf 46* and FLuc counter 56*.
CN(C)/C=C/C(=O)c1ccc(N2CCN(c3ncc(C(F)(F)F)cc3Cl)CC2)cc1 was read as Mdm2-MdmX inh 92*, Beta apoptosis 0, GRIN3A LBD mod -11, CSC inhib 26, SKKanGAS inh 16, MPTP inh -1 and Mdm2 MdmX conf 1.
COc1ccc(-c2coc3cc4oc(=O)cc(-c5ccccc5)c4cc23)cc1F was read as Mdm2-MdmX inh 84*, Beta apoptosis 20, GRIN3A LBD mod -9, CSC inhib -6, SKKanGAS inh 1, MPTP inh 2, Mdm2 MdmX conf 58* and FLuc counter 55*.
Screening COc1cc2ccccc2cc1C(=O)N(CCN(C)C)c1nc2ccc(C)cc2s1 returned Mdm2-MdmX inh 68*, Beta apoptosis 21, GRIN3A LBD mod -4, CSC inhib -8, SKKanGAS inh 5, MPTP inh 2, Mdm2 MdmX conf 56* and FLuc counter 45*.
COC(=O)c1ccc2[nH]c3cccc(/C(=C/c4ccccc4)c4ccccc4)c3c2c1 was read as Mdm2-MdmX inh 66*, Beta apoptosis 109*, GRIN3A LBD mod 24*, CSC inhib 129*, SKKanGAS inh 94*, MPTP inh 2 and Mdm2 MdmX conf 11.
O=C(N/N=C/c1c[nH]c2ccccc12)c1ccn(Cc2ccc(Cl)cc2)n1 was read as Mdm2-MdmX inh -15, Beta apoptosis 7, GRIN3A LBD mod 0, CSC inhib 26, SKKanGAS inh 17 and MPTP inh 0.
Screening CCC(C)(C)NC(=O)c1ccc2c(c1)OCCO2 returned Mdm2-MdmX inh -24, Beta apoptosis -6, GRIN3A LBD mod 1, SKKanGAS inh -4 and MPTP inh 1.
For Cc1ccc2c(c1)N(CC(=O)NCCc1ccccc1)C(=O)c1cccnc1O2 the results were Mdm2-MdmX inh 14, Beta apoptosis -6, GRIN3A LBD mod 1, CSC inhib -5, SKKanGAS inh -1 and MPTP inh -3.
For Cc1ccc(C)c(NC(=S)NCc2ccc3[nH]c4c(c3c2)CCCC4)c1 the results were Mdm2-MdmX inh 64*, Beta apoptosis 42, GRIN3A LBD mod -11, SKKanGAS inh 11, MPTP inh 1 and Mdm2 MdmX conf 13.
Screening COc1ccc(Cl)cc1NC(=O)C(OC)c1ccccc1 (centres undefined) returned Mdm2-MdmX inh 16, Beta apoptosis 2, GRIN3A LBD mod 2, CSC inhib 8, SKKanGAS inh 8 and MPTP inh 0.
Screening Cc1nn(Cc2c(Cl)cccc2Cl)c(C)c1NC(=O)Cn1nc([N+](=O)[O-])c(Cl)c1C returned Mdm2-MdmX inh 70*, Beta apoptosis -3, GRIN3A LBD mod 0, CSC inhib -12, SKKanGAS inh 0, MPTP inh 2 and Mdm2 MdmX conf 4.
For O=C(C[C@H]1C/C=C\CC[C@H](Cc2ccc(F)cc2)C(=O)OC[C@H]2CCCN2C1=O)N[C@@H](CO)Cc1ccccc1 the results were Mdm2-MdmX inh 15, Beta apoptosis 6, GRIN3A LBD mod 2, CSC inhib -9 and MPTP inh -1.
Screening COc1ccccc1CNS(=O)(=O)c1ccc(S(=O)(=O)NC2CC2)cc1 returned Mdm2-MdmX inh -14, Beta apoptosis -3, GRIN3A LBD mod 1, SKKanGAS inh 2 and MPTP inh 0.
For CC(=O)NC(c1cc(Cl)c2cccnc2c1O)C1CC1 (centres undefined) the results were Mdm2-MdmX inh 53*, Beta apoptosis 87*, GRIN3A LBD mod -7, CSC inhib 110*, MPTP inh -2, Mdm2 MdmX conf 49* and FLuc counter 33.
`O=C(CN1C(=O)/C(=C/c2ccccc2)SC1=S)N1CCN(CCc2ccccn2)CC1` gave Mdm2-MdmX inh 84*, Beta apoptosis -31, GRIN3A LBD mod 0, CSC inhib -5, SKKanGAS inh -1, MPTP inh 0, Mdm2 MdmX conf 54* and FLuc counter 24.
CCN1CCN(C(=O)/C(=C/c2cccs2)NC(=O)c2ccc(C)c(C)c2)CC1 was read as Mdm2-MdmX inh 14, Beta apoptosis -9, GRIN3A LBD mod 1, CSC inhib -7, SKKanGAS inh 1 and MPTP inh 0.
Screening CCOc1ccc(NC(=O)CCC(=O)Oc2ccc(C)cc2)cc1 returned Mdm2-MdmX inh -30, Beta apoptosis -11, GRIN3A LBD mod 2, CSC inhib 9, SKKanGAS inh -1 and MPTP inh 1.
For COc1ccc2[nH]c3c(c2c1)CCN1C(=O)C(CC(=O)NCCN2CCOCC2)C[C@H](C(=O)N2CCCCC2)[C@@]31CCc1ccccc1 (some centres undefined) the results were Mdm2-MdmX inh 6, GRIN3A LBD mod -1 and MPTP inh -3.
Screening CC(=O)Nc1cccc(-c2ccnc3c2CC(C(=O)NCCc2ccccc2)O3)c1 (centres undefined) returned MPTP inh 0.
Cc1ccc(N(CC(=O)N2CCc3ccccc3C2)S(C)(=O)=O)cc1 was read as Mdm2-MdmX inh 4, Beta apoptosis -5, GRIN3A LBD mod 0, CSC inhib -9, SKKanGAS inh 11 and MPTP inh 0.
